Reference: PubChem BioAssay (NCATS)
Results filed as inconclusive are left out. Entries that show only a call come without a potency. Unmarked numbers belong to inactive results. Calls of active or inactive are those of the source. Calls follow the shape of the dose curve; as a rule, active = well fitted curve in the direction sought with a large enough effect; inconclusive = small, poorly fitted or top-dose-only effect, or another doubt; inactive = no such curve, though single readings can be large; an effect the other way counts as inactive or inconclusive.

Experiments:
[1] = system: CRL-7250; assay: Cytotoxic Profiling of Annotated Libraries Using Quantitative High-Throughput Screening (AID 1296008); settings: Five cell lines viability, CellTiter-Glo ATP luminescence, 48-72 h; max response: hits give low values; also: nearly all actives have a fitted effect of over 60% in size
Outline: (§1)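 Compounds were pin-transferred onto cells and incubated 48 or 72 hr at 37 degree Celsius, 95% humidity. CellTiter-Glo was added, plates sat 10 min at room temperature, then ATP-coupled luminescence was imaged as the viability read-out.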

[2] = system: KB-3-1; assay: as above; settings: Five cell lines viability, CellTiter-Glo ATP luminescence, 48-72 h; max response: hits give low values
Outline: as §1

[3] = system: C33A; assay: Primary qHTS to identify gynecologic anti-cancer compounds using libraries of approved drugs and bioactive compounds (AID 1345084); settings: Gynecologic cancer cell panel viability, ATPlite luminescence, 48 h; series mostly up to 57.5 µM; also: nearly all actives have a fitted effect of over 55% in size
Outline: (§2)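 Cells, 1,000 per well, plated 16 h, then exposed 48 h at 37 C to compounds. Viability by ATPlite luminescence after 15 min at room temperature.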

[4] = system: CAOV3; assay: as above; settings: Gynecologic cancer cell panel viability, ATPlite luminescence, 48 h; series mostly up to 57.5 µM
Outline: as §2

[5] = system: CASKI; assay: as above; settings: Gynecologic cancer cell panel viability, ATPlite luminescence, 48 h; series mostly up to 57.5 µM
Outline: as §2

[6] = system: Es-2; assay: as above; settings: Gynecologic cancer cell panel viability, ATPlite luminescence, 48 h; series mostly up to 57.5 µM
Outline: as §2

[7] = system: HeLa; assay: as above; settings: Gynecologic cancer cell panel viability, ATPlite luminescence, 48 h; series mostly up to 57.5 µM
Outline: as §2

[8] = system: Hek293T; assay: as above; settings: Gynecologic cancer cell panel viability, ATPlite luminescence, 48 h, control line for the selectivity index; series mostly up to 57.5 µM
Outline: as §2

[9] = system: JEG-3; assay: as above; settings: Gynecologic cancer cell panel viability, ATPlite luminescence, 48 h; series mostly up to 57.5 µM
Outline: as §2

[10] = system: OV90; assay: as above; settings: Gynecologic cancer cell panel viability, ATPlite luminescence, 48 h; series mostly up to 57.5 µM
Outline: as §2

[11] = system: NIH3T3; assay: Cytotoxic Profiling of Annotated Libraries Using Quantitative High-Throughput Screening (AID 1296008); settings: Five cell lines viability, CellTiter-Glo ATP luminescence, 48-72 h; max response: hits give low values; also: nearly all actives have a fitted effect of over 60% in size
Outline: as §1

[12] = system: HEK293T; assay: qHTS assay to identify novel small-molecules to repurpose for Merkel cell carcinoma treatment (AID 1296009); settings: MCC and control cell lines, CellTiter-Glo viability, 72 h; also: nearly all actives have a fitted effect of over 60% in size
Outline: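 qHTS format: cells treated with library compounds in DMSO across 8 (NPC) or 11 (MIPE) concentrations. Readout after 72 hr at 37 degree celsius was CellTiter-Glo luminescence.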
Potency is read from the fitted curve at half-maximal effect.

CNc1nc(Nc2ccc(C(=O)N3CCOCC3)cc2OC)nc2[nH]cc(Cl)c12
max response [1]: 1.38%
Potency [2]: 10.3 µM (active)
Potency [3]: inactive
Potency [4]: inactive
Potency [5]: inactive
Potency [6]: inactive
Potency [7]: inactive
Potency [8]: inactive
Potency [9]: inactive
Potency [10]: inactive

CO[C@@H]1CC(OC2CCC3(C)C(CCC45CCC(C6=CC(=O)OC6)C(C)(CCC43)C5=O)C2)O[C@H](C)[C@@H]1O[C@@H]1O[C@H](CO[C@@H]2O[C@H](CO)[C@@H](O)[C@H](O)[C@H]2O)[C@@H](O)[C@H](O)[C@H]1O (some centres not stated)
Potency [1]: 2.46 µM (active)
Potency [2]: 3.48 µM (active)
max response [11]: -1.96%
activity change, negative = cytotoxicity [5]: -0.149% [at 11.6 µM]
Potency [6]: 3.16 µM (active)
activity change, negative = cytotoxicity [10]: -22.2% [at 11.6 µM]

Nc1nccc(-c2c(-c3ccc(F)cc3)ncn2C2CCCCC2)n1
max response [1]: -18.7%
max response [2]: -18.1%
Potency [11]: 16.4 µM (active)
Potency [3]: inactive
Potency [4]: inactive
Potency [5]: inactive
Potency [6]: inactive
Potency [7]: inactive
Potency [9]: inactive

CC(C)=CCC[C@](C)(O[C@@H]1O[C@H](CO[C@@H]2OC[C@@H](O)[C@H](O)[C@H]2O)[C@@H](O)[C@H](O)[C@H]1O)[C@H]1CC[C@]2(C)[C@@H]1[C@H](O)C[C@@H]1[C@@]3(C)CC[C@H](O[C@@H]4O[C@H](CO)[C@@H](O)[C@H](O)[C@H]4O)C(C)(C)[C@@H]3CC[C@]12C
max response [1]: -26.7%
max response [2]: 5.08%
Potency [3]: inactive
Potency [4]: inactive
Potency [5]: inactive
Potency [6]: inactive
Potency [7]: inactive
Potency [8]: inactive
Potency [9]: inactive
Potency [10]: inactive

CN(CC1COCCO1)S(=O)(=O)Nc1ccc2ccc3ncc(-c4cnn(C)c4)cc3c(=O)c2c1 (configuration not stated)
Potency [1]: 5.8 µM (active)
Potency [11]: 3.26 µM (active)
Potency [12]: 6.51 µM (active)
Potency [3]: inactive
Potency [5]: inactive
Potency [6]: inactive
Potency [7]: 14.1 µM (active)
Potency [8]: inactive
Potency [9]: inactive
Potency [10]: inactive

Clc1cccc(COc2cncc(N3CCNCC3)n2)c1
outcome [1]: inactive
max response [2]: -0.792%
max response [11]: -5.94%
Potency [3]: inactive
Potency [4]: inactive
Potency [5]: inactive
Potency [6]: inactive
Potency [7]: inactive
Potency [8]: inactive
Potency [9]: inactive
Potency [10]: inactive

Cc1c(NC(=O)OCC2COCCN2)cn2ncnc(Nc3ccc4c(cnn4Cc4cccc(F)c4)c3)c12 (configuration not stated)
max response [1]: -30.6%
max response [2]: -18.9%
Potency [4]: inactive
Potency [6]: inactive
Potency [7]: inactive
Potency [8]: inactive
Potency [10]: inactive

C=C(C)C1CC(O)C(C)C12CC(O)C1(C)OC1C2O (configuration not stated)
Potency [1]: 2.59 µM (active)
Potency [2]: 3.66 µM (active)
max response [11]: -26.2%
Potency [3]: 11.2 µM (active)
Potency [5]: 12.6 µM (active)
Potency [6]: 8.91 µM (active)
Potency [7]: 14.1 µM (active)
Potency [9]: 28.2 µM (active)
Potency [10]: 7.08 µM (active)

Cc1c(C(=O)Nc2ccc(N3CCC(N4CCOCC4)CC3)c(C#N)c2)cnn1-c1ccc(Cl)cc1
Potency [1]: 1.16 µM (active)
Potency [2]: 1.46 µM (active)
Potency [11]: 0.366 µM (active)
Potency [3]: 0.891 µM (active)
Potency [4]: inactive
Potency [5]: inactive
Potency [7]: inactive
Potency [9]: 0.794 µM (active)

CC(=O)O[C@H]1[C@H](O)C[C@@]2(C)C(CC[C@]3(C)C2CC=C2C4CC(C)(C)CC[C@]4(C(=O)O)CC[C@]23C)C1(C)C (some centres not stated)
max response [1]: -14.7%
max response [2]: -19.6%
max response [11]: -15.2%
Potency [10]: inactive

COc1ccc2nc3n[nH]c(C)c3c(NCCOCCO)c2c1
max response [1]: 4.22%
max response [2]: 2.11%
max response [11]: 2.85%
Potency [3]: inactive
Potency [4]: inactive
Potency [5]: inactive
Potency [6]: inactive
Potency [8]: inactive
Potency [9]: inactive
Potency [10]: inactive

COc1cccc(NCCC2(c3ccccc3)CC(C)(C)OC(C)(C)C2)c1
max response [1]: -3.59%
max response [2]: -14.2%
max response [11]: -25%
Potency [3]: inactive
Potency [4]: inactive
Potency [5]: inactive
Potency [6]: inactive
Potency [7]: inactive
Potency [8]: inactive
Potency [10]: inactive

O=C(Nc1cccc2cccnc12)c1ccc(N2C(=O)[C@@H]3C4C=CC(C4)[C@@H]3C2=O)cc1
Potency [1]: 1.3 µM (active)
max response [2]: -2.67%
Potency [9]: 31.6 µM (active)

O=C(CNC(=O)c1cccc(C(F)(F)F)c1)N[C@@H]1CCN(Cc2ccc(Cl)cc2)C1
max response [1]: -11.8%
max response [2]: -17%
max response [11]: -1.44%
Potency [3]: inactive
Potency [5]: inactive
Potency [7]: inactive
Potency [8]: inactive
Potency [9]: inactive
Potency [10]: inactive

CCCC(Nc1nc(-c2ccc(NC(=O)NCC)c(OC)c2)ncc1C)c1cccnc1 (configuration not stated)
Potency [1]: 0.206 µM (active)
Potency [2]: 0.146 µM (active)
Potency [4]: inactive
Potency [6]: 0.251 µM (active)
Potency [7]: 0.158 µM (active)

C/C=C/C=C/C=C/C(=O)O[C@@H]1C=C2COC(=O)[C@]2(O)[C@@]2(C)CCCC(C)(C)[C@H]12
max response [1]: -25.9%
max response [2]: -0.753%
max response [11]: -4.92%
Potency [4]: inactive
Potency [6]: inactive
Potency [7]: inactive
Potency [8]: inactive
Potency [9]: inactive
Potency [10]: inactive

CC1(C)SCCN(S(=O)(=O)c2ccc(Oc3ccncc3)cc2)[C@H]1C(=O)NO
max response [1]: -1.93%
max response [2]: -10.1%
max response [11]: 2.44%
Potency [3]: inactive
Potency [4]: inactive
Potency [6]: inactive
Potency [7]: inactive
Potency [8]: inactive
Potency [9]: inactive
Potency [10]: inactive

CCN(c1cc(-c2ccc(CN3CCOCC3)cc2)cc(C(=O)NCc2c(C)cc(C)[nH]c2=O)c1C)C1CCOCC1
max response [1]: -21.9%
max response [2]: -1.86%
max response [11]: -11.7%
Potency [3]: inactive
Potency [4]: inactive
Potency [5]: inactive
Potency [6]: inactive
Potency [7]: inactive
Potency [8]: inactive
Potency [9]: inactive
Potency [10]: inactive

COc1ccccc1C(=O)Nc1cc2c(cc1N1CCCC1)n(C)c(=O)n2C
max response [1]: -29%
max response [2]: -11.6%
max response [11]: -10.9%
Potency [3]: inactive
Potency [4]: inactive
Potency [5]: inactive
Potency [6]: inactive
Potency [7]: inactive
Potency [8]: inactive
Potency [9]: inactive
Potency [10]: inactive
